Results on 84 compounds are retold here after PubChem BioAssay AID1745847 (National Center for Advancing Translational Sciences (NCATS), 2022).

Screen size: about 2,100 compounds; about 670 (32%) were called active. About 50% were inconclusive and are not listed. The list shows a part of the results. Values without a mark were called inactive. Calls come from the whole dose curve; as a rule, active = well fitted inhibition curve with a large enough effect; inconclusive = small, poorly fitted or top-dose-only effect; inactive = no such curve, though single readings can be large or run the other way.
% is set by controls: 0 for no effect and ±100 for the full control effect; potency is the fitted concentration of half-maximal effect.

A short description of the test: CMV-Luciferase Counterscreen for Inhibitors of ATXN expression. Note: nearly all actives have a fitted effect of over 55% in size. To be noted: HEK-293 CMV-luciferase reporter, luminescence, 24 h; series mostly up to 57.5 µM; activity change, negative = inhibition: at the top concentration.
Regarding `C=CCn1c(COc2ccccc2)nnc1SCC(=O)N/N=C/c1cc(Cl)ccc1O`, the “activity change, negative = inhibition” value is -22.4%.

Regarding `Cc1ccnc(NC(=S)N2CCN(c3cccc(C(F)(F)F)c3)CC2)c1`, the “activity change, negative = inhibition” value was 410%.

Regarding `CCC(CC)C(=O)c1c[nH]c(C(=O)NCc2ccccn2)c1`, the “activity change, negative = inhibition” value is 5.87%.

For `Cn1cccc1/C=N/N1CCN(Cc2ccccc2Cl)CC1`, the “activity change, negative = inhibition” value was -18.3%.

As for `CN(C)CCNC(=O)c1cccc(-c2cnc3c(NC=O)cc(-c4cccs4)cn23)c1`, the “activity change, negative = inhibition” value is 0.48%.

Consider `CN(C)CCNC(=O)c1ccc(Cl)c2cc3ccccc3nc12`, for which the Potency is 10 µM (active).

Regarding `Cc1[nH]c(=O)c(C(=O)/C=C/c2ccccc2)c2c1CCCC2`, the Potency is 8.91 µM (active).

With `CCSc1nc2ccccc2n1C(=O)/C=C\c1ccc(OC)c(OC)c1`, the Potency is 14.1 µM (active).

As to `CCOC(=O)[C@H]1[C@H]2COc3ccc(OC)cc3[C@@H]2N2C(=O)c3cc(OC)c(OC)cc3NC(=O)[C@@]12C`, the activity change, negative = inhibition is 6.45% [at 11.4 µM].

As for `Cc1cc2sc3ccc(C#CC4(O)CCCCC4)cc3c(=O)c2cc1C`, the Potency is 0.0316 µM (active).

Consider `Cn1nnnc1Sc1ncnc2scc(-c3ccsc3)c12`, for which the Potency is 11.2 µM (active).

As to `O=C(N/N=C\c1c(O)ccc2ccccc12)c1ccc(Cn2cccn2)o1`, the Potency was 0.891 µM (active).

Consider `O=C(COc1ccccc1)NCC(=O)N/N=C/c1ccc(O)cc1O`, for which the Potency was 14.1 µM (active).

Regarding `C/C(=N\NC(=O)CN(c1ccccc1)S(C)(=O)=O)c1ccccc1O`, the Potency was 12.6 µM (active).

For `CCC1=C(CC2NCCc3ccccc32)CC2c3cc(OC)c(OC)cc3CCN2C1` (centres undefined), the Potency is 14.1 µM (active).

Regarding `COc1ccc(Cn2c(-c3ccc(C)cc3)c[n+]3ccccc23)cc1`, the Potency was 1 µM (active).

For `CCOc1ccc(/C=C/[N+](=O)[O-])c2ccccc12`, the Potency was 15.8 µM (active).

For `Cc1ccc(C)c(N2CCN(C(=O)CCCCCn3c(=S)[nH]c4ccc(N5CCOCC5)cc4c3=O)CC2)c1`, the Potency is 3.16 µM (active).

As for `O=C(N/N=C(\Cc1ncc[nH]1)c1ccccc1)c1cccnc1`, the Potency was 3.98 µM (active).

Consider `O=C(NN=Cc1c(O)ccc2ccccc12)c1ccc2c(c1)OCO2`, for which the Potency is 2.24 µM (active).

On to `C[C@@H]1CN([C@H](C)CO)S(=O)(=O)c2ccc(-c3ccc(C#N)cc3)cc2O[C@H]1CN(C)C(=O)Nc1cc(F)ccc1F`, for which the Potency was 12.6 µM (active).

In the case of `CCn1cc(C(=O)NCc2ccccc2)c(=O)c2cc(F)c(N3CCN(C(=O)c4ccco4)CC3)cc21`, the Potency was 25.1 µM (active).

For `O=C(NN=Cc1ccccc1O)c1cccc([N+](=O)[O-])c1`, the Potency was 3.98 µM (active).

As to `N#Cc1ccc(/C=C\c2nccc3c2[nH]c2ccccc23)cc1`, the activity change, negative = inhibition was -24% [at 11.4 µM].

For the compound `CCOC(=O)N(C)c1c(CC)nc2c(OCc3ccccc3C)cccn12`, the Potency was 20 µM (active).

For the compound `CC1CCN(Cc2c(C(=O)N/N=C/c3ccccc3O)nnn2-c2nonc2N)CC1`, the Potency was 1.58 µM (active).

As to `COc1cc2[nH]c(=O)n(CCCCCC(=O)N3CC=C(c4ccccc4)CC3)c(=O)c2cc1OC`, the Potency was 3.16 µM (active).

In the case of `Cc1cc(N2CCN(Cc3nc(-c4ccc(Cl)cc4)oc3C)CC2)cc(C)n1`, the Potency is 25.1 µM (active).

For the compound `CCOc1ccc(-c2c[n+]3c(n2-c2ccccc2)CCCCC3)cc1`, the Potency is 6.31 µM (active).

For `Cc1nc(-c2c(C(F)(F)F)noc2-c2ccc(O)cc2O)cs1`, the Potency is 11.2 µM (active).

With `COCCCn1c(N)c(-c2nc3ccccc3n2C)c2nc3ccccc3nc21`, the Potency was 17.8 µM (active).

`CSc1nc(-c2ccc(Cl)cc2)nc(N)c1C#N`: the activity change, negative = inhibition was -7.46% [at 11.4 µM].

With `Cc1ccc(S(=O)(=O)N(Cc2ccccc2)c2ccccc2C(=O)NCc2ccco2)cc1`, the Potency was 22.4 µM (active).

Take `CCOC(=O)c1c(NC(=O)COC(=O)CNC(=O)c2ccco2)sc(C)c1C`: the activity change, negative = inhibition is 24.5% [at 11.4 µM].

Turning to `Cc1c(Cl)c([N+](=O)[O-])nn1Cc1ccc(C(=O)N/N=C\c2cc(Cl)ccc2O)o1`, the Potency is 0.631 µM (active).

With `CC(=O)NC(c1cc(Cl)c2cccnc2c1O)C(C)C` (centres undefined), the Potency was 0.794 µM (active).

As to `COc1ccc(CN(C)C(=O)c2cccc(NC(=O)CC3SC(N4CCCCC4)=NC3=O)c2)c(OC)c1` (centres undefined), the Potency is 10 µM (active).

`O=C(CSc1nnc(-c2ccc(Br)cc2)o1)Nc1cccc(C(=O)O)c1`: the Potency was 4.47 µM (active).

Consider `O=C(CN1C(=O)c2ccccc2S1(=O)=O)c1ccc(O)c(O)c1`, for which the Potency is 0.794 µM (active).

Regarding `Cc1nc2ncnn2c(N2CCN(c3cccc(C(F)(F)F)c3)CC2)c1C`, the Potency was 2.51 µM (active).

Consider `CCn1c(C)cc(C(=O)CN2C(=O)c3ccccc3S2(=O)=O)c1C`, for which the Potency is 0.398 µM (active).

Take `CC1CCCN(S(=O)(=O)c2ccc(C(=O)Nc3nnc(-c4ccccc4Cl)o3)cc2)C1` (centres undefined): the Potency was 1.26 µM (active).

In the case of `O=C(/C=C/Nc1ccc(S(=O)(=O)Nc2ncccn2)cc1)c1ccc(Cl)c(Cl)c1`, the “activity change, negative = inhibition” value is -27%.

In the case of `O=C(N/N=C/c1ccc([N+](=O)[O-])s1)c1ccccc1`, the Potency is 7.94 µM (active).

With `O=C(Nc1ccc2c(c1)CCC2)C1CCN(c2c3c(nc4ncnn24)CCC3)CC1`, the Potency was 7.08 µM (active).

For `COc1ccc(/C=C/C(=O)c2cc3cccc(OC)c3oc2=O)cc1`, the “activity change, negative = inhibition” value is 30%.

`CS(=O)(=O)Nc1cccc(NC(=O)c2cccc3c(-c4cccc(C(N)=O)c4)coc23)c1`: the “activity change, negative = inhibition” value is -17.1%.

With `CC(SC(C)C(=O)NN=Cc1cccc(Cl)c1)C(=O)NN=Cc1cccc(Cl)c1` (centres undefined), the activity change, negative = inhibition was -24.3% [at 11.4 µM].

Regarding `CCC1=C(OC(=O)N(CC)CC)N2C(=O)OC(=NCCc3c[nH]c4ccccc34)[C@]2(Cc2ccccc2)[C@H]2C1=CC[C@H]1C(=O)N(c3ccccc3)C(=O)[C@H]12`, the “activity change, negative = inhibition” value is -21.2%.

Consider `CCCc1cc(=O)[nH]c(-n2[nH]c3c(c2=O)CCCC3)n1`, for which the Potency is 12.6 µM (active).

Take `COc1ccccc1/C=C\C(=O)NCC(=O)N/N=C/c1cccc(OC)c1O`: the Potency is 12.6 µM (active).

As for `CCOC(=O)c1ccccc1NC(=O)CSc1nc2ccccc2c(=O)n1CCCN1CCOCC1`, the Potency was 17.8 µM (active).

As for `CCCCOC(=O)/C=C\C(=O)NC(N)=O`, the Potency was 14.1 µM (active).

Regarding `O=[N+]([O-])c1ccc(O)c(/C=N/Nc2ncnc3c2cnn3-c2ccccc2)c1`, the Potency was 1.58 µM (active).

On to `COc1ccc(-n2nc(C(=O)NCC(=O)Nc3cccc(Cl)c3)c3ccccc3c2=O)cc1OC`, for which the “activity change, negative = inhibition” value was 11.4%.

For the compound `N/C(=C\C(=O)c1cc(Cl)ccc1O)C(Cl)(Cl)Cl`, the activity change, negative = inhibition is 21.6% [at 11.4 µM].

Consider `CC(C)=C1SC(N2CCN(c3ccc(C)c(Cl)c3)CC2)=NC1=O`, for which the activity change, negative = inhibition was 103% [at 11.4 µM].

For `CC(C)NC1CCC(Nc2ccnc3cc(Cl)ccc23)CC1` (centres undefined), the Potency is 17.8 µM (active).

In the case of `CCOC(=O)COc1ccc(Br)cc1/C=C/c1[nH]c(=O)[nH]c(=O)c1[N+](=O)[O-]`, the activity change, negative = inhibition was 3.24% [at 11.4 µM].

For `COc1cc(C#Cc2c(-c3cncn3C)n(C)c3ccc(-c4cnc(N5CCOCC5)nc4)cc23)cc(OC)c1`, the activity change, negative = inhibition was -19.7% [at 11.4 µM].

In the case of `CCOC(=O)c1ccc(N=c2sc(C(=O)OC)cc(=O)n2-c2ccc(C(=O)OCC)cc2)cc1`, the activity change, negative = inhibition was -3.07% [at 11.4 µM].

Turning to `O=C(N/N=C/c1ccc([N+](=O)[O-])o1)c1ccc2c(c1)OCO2`, the Potency is 12.6 µM (active).

As to `CCCC(=O)NC(c1ccc(OC)cc1)c1ccc2cccnc2c1O` (centres undefined), the Potency is 3.16 µM (active).

Take `CC(=O)Nc1cc(-c2ccc(C(=O)NC3CC3)cc2)cn2c(-c3cccc(C(C)=O)c3)cnc12`: the “activity change, negative = inhibition” value is 3.81%.

Take `Cc1ccc(C)c(/C=C/C(=O)c2ccccc(=O)c2O)c1`: the “activity change, negative = inhibition” value was -25.3%.

Turning to `O=C(/C=C/c1ccc(Cl)cc1)Nc1ccc(CN2CCOCC2)cc1`, the Potency was 3.16 µM (active).

Turning to `Oc1ccc2ccccc2c1/C=C/c1ccc2c(Br)cc(Br)c(O)c2n1`, the Potency is 3.16 µM (active).

As to `CC(C)CC(=NNC(=O)c1ccncc1)c1cc(Cl)ccc1O`, the Potency was 0.282 µM (active).

As for `O=C(N/N=C/c1cc([N+](=O)[O-])ccc1O)c1cccc2cc[nH]c12`, the Potency was 2.82 µM (active).

`COc1ccc(CSCC(=O)N/N=C/c2ccccc2O)cc1`: the Potency was 25.1 µM (active).

Consider `O=C(Nc1ccccc1Cl)N1CCCN(c2nc(-c3ccccc3)ns2)CC1`, for which the Potency was 14.1 µM (active).

As for `COc1ccccc1N(CC(=O)NCCSCc1ccc(C)cc1)S(=O)(=O)c1ccccc1`, the Potency is 22.4 µM (active).

For the compound `FC(F)(F)c1ccc(N2CCN(c3cc(-c4ccccc4)nc4ncnn34)CC2)nc1`, the Potency was 1.58 µM (active).

Regarding `COc1cccc2c1C(=N)c1c(O)c3c(c(O)c1C2=O)CC(O)(C(C)=O)CC3OC1CC(N)C(O)C(C)O1` (centres undefined), the Potency is 0.282 µM (active).

`Cc1cc(OCC(=O)NC(C)c2ccccc2)ccc1[N+](=O)[O-]` (centres undefined): the activity change, negative = inhibition is -19.4% [at 11.4 µM].

Take `CCN(CC)c1ccc(/C=N/NC(=O)c2cccc(S(=O)(=O)N3CCOCC3)c2)c(O)c1`: the Potency is 0.891 µM (active).

For the compound `CN1OC[C@@H]2CN[C@H](c3ccc(-c4cc5ccccc5o4)cc3)C[C@@H]21`, the Potency is 0.0794 µM (active).

Regarding `ClC(Cl)(Cl)c1nc2ccccc2n2nncc12`, the activity change, negative = inhibition was -25.9% [at 11.4 µM].

As for `COc1cc([N+](=O)[O-])cc(/C=N/NC(=O)C(C)Nc2cccc3ccccc23)c1O` (centres undefined), the activity change, negative = inhibition is 8.76% [at 11.4 µM].

As for `CC(C)(O)C#Cc1ccc([C@@H]2C[C@H]3CN(c4ccccc4)C(=O)[C@]34CCCN24)s1`, the “activity change, negative = inhibition” value is 51.4%.

Turning to `Cc1ccc(N=Nc2ccc(O)c3ncccc23)cc1`, the Potency was 3.55 µM (active).

Regarding `COc1ccc(C)cc1Nc1nc(N)c2cc(OC)c(OC)cc2n1`, the activity change, negative = inhibition is -12.3% [at 11.4 µM].

With `N#Cc1nc(Cc2cccc3ccccc23)oc1NCc1ccc(F)cc1`, the Potency is 12.6 µM (active).

Consider `COCCNC(=O)c1cccc(Nc2nc(-c3ccccc3)c3cc(Cl)ccc3n2)c1`, for which the Potency was 15.8 µM (active).
